From PubChem BioAssay
Active and inactive are the calls of the source.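 How the source made its calls: active means compound raising the membrane signal above positive-control mean plus 3 SD in both repeats, and a primary screen hit; inactive means the rest.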

What follows are compounds tested against Short transient receptor potential channel 6 (Mus musculus) (UniProt Q61143) (assay: positive modulators of mouse TRPC6 channel – HEK293 cells, membrane potential dye, duplicate, selectivity assay for TRPC4 potentiator project, confirmation (AID 434952)). Conditions: HEK293 TRPC6, membrane potential dye fluorescence, at 10 µM, maximal acetylcholine added after compound.
Chain of Short transient receptor potential channel 6 (Mus musculus) (Q61143 whole entry, looked up): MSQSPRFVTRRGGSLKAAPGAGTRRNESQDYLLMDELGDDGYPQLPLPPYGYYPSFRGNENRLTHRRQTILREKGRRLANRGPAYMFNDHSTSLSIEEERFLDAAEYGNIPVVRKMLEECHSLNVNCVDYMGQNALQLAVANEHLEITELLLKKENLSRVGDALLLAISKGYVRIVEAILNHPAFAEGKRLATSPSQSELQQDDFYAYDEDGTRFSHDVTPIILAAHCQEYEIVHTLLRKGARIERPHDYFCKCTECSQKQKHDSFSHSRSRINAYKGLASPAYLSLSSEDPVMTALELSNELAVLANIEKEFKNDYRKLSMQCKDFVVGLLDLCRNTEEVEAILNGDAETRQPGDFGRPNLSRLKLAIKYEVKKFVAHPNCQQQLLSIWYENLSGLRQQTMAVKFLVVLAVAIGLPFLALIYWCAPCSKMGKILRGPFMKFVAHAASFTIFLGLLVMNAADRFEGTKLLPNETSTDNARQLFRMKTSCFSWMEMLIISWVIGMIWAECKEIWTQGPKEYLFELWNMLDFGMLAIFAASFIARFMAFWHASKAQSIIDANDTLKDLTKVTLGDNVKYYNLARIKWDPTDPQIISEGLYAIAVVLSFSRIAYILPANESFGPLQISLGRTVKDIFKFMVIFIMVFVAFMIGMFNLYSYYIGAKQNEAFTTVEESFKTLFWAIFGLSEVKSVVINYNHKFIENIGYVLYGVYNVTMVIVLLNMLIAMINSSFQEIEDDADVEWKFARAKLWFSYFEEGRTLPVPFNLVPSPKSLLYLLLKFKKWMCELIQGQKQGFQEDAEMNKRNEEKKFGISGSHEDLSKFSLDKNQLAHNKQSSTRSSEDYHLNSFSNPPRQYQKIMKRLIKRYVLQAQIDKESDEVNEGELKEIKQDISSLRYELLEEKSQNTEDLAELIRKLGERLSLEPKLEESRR

outcome, inactive:
CCCc1nc2oc3c(NCCCN(C)C)ncnc3c2c2c1CCCC2
O=C(/C=C/c1ccc(Cl)cc1)N(Cc1ccccc1)C1CCS(=O)(=O)C1 (configuration not stated)
COc1ccc(NS(=O)(=O)c2ccc3ccccc3c2)c2ncccc12
CN(C)S(=O)(=O)N1CCC(CCCC2CCN(S(=O)(=O)N(C)C)CC2)CC1
COc1cc(C2(c3ccc(O)c(OC)c3)C(=O)Nc3c(C)cc(Br)cc32)ccc1O
COC(=O)C(CC(=O)Nc1cc(C)ccc1C)Nc1ccccc1OC (configuration not stated)
CC(C)CCc1noc(CN2CCN(c3ccc(Cl)cn3)CC2)n1
Cc1cc(OCCN2CCCC2)ccc1[N+](=O)[O-]
CSc1ccc(S(=O)(=O)NCC(=O)OCC(=O)N(C)Cc2ccccc2)cc1[N+](=O)[O-]
O=C(COC(=O)c1ccccc1C(=O)N1CCN(c2ccccc2)CC1)Nc1ccc(F)cc1
CCCCCCCCCC[n+]1cccc2c3ccccc3ccc21
Cc1nn(-c2cc(C(F)(F)F)ccc2Cl)c2nc(C(Cl)(Cl)Cl)[nH]c(=O)c12
Cc1cc2oc(C(=O)N(Cc3cccs3)C3CCS(=O)(=O)C3)cc(=O)c2cc1Cl (configuration not stated)
CN(C)CCCN(C(=O)CCc1ccccc1)c1nc2ccc(F)cc2s1
Cc1ccc(C(=O)O)cc1N=Cc1cc(Br)cc(Br)c1O
N=c1c2c3c(sc2ncn1Cc1ccccc1)CCCC3
Cn1c2ccccc2c(=O)c2c(=O)n(-c3ccccc3)c(-c3ccc(C(C)(C)C)cc3)nc21
